Results: the supplement of paper PMC3334620
Whole data set: some 33,000 sequences, median “E-score (-0.5 to 0.5)” near -0.035, cut for the highest 2% near 0.34. Many of the other results were omitted from the sample, so the highest values are more common in it than they were.

biological target: T1, Mot3 (UniProt P54785); experiment: PBM E-score (8-mer binding enrichment) (E-score (-0.5 to 0.5)); higher = stronger / more preferred TF binding; conditions: protein concentration: 200 nM; construct: GST-full length
T1 sequence: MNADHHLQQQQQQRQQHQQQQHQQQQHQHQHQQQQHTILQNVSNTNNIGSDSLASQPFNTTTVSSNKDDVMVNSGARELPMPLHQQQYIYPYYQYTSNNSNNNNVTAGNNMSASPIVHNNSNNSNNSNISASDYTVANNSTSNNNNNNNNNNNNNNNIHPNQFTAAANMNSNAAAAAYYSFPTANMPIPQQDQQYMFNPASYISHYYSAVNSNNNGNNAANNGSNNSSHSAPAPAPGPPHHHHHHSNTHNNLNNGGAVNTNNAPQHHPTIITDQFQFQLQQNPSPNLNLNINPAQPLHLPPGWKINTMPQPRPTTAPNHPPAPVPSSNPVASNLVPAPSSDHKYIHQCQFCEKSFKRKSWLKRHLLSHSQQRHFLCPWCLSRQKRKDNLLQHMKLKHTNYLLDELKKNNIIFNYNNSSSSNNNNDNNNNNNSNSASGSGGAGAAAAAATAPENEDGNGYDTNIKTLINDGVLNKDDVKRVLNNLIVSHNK
Procedure, shortened: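 PURExpress in vitro transcription/translation supplied GST-tagged yeast transcription factors, either full-length or DNA-binding domain. Applied at about 100-200 nM to universal all-10-mer Agilent arrays double-stranded by primer extension, the bound protein was detected with fluorescent anti-GST. E-scores, modified Wilcoxon-Mann-Whitney statistics, were given by the Universal PBM Analysis Suite to ungapped eight-base words pooled with their reverse complements after masliner normalisation.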

Sequence	PBM E-score
GTTACAAA	0.223
CGATTTGC	-0.216
AGAAACGA	0.0178
AATGTACA	0.292
GGGGGCAC	-0.156
CCATACTC	-0.245
AAAGGAAC	0.456
CTTTCCCA	-0.0799
CATCAGGG	-0.0517
GTAGGATA	0.185
AGGCTCGG	0.146
AAAGGATA	-0.0444
GCAAGGCA	0.469
AGGTACCA	0.361
AGGAACTG	0.413
ATTTCCAG	0.0581
AGGCAAAG	0.472
CGTTGATA	0.114
ATATTAAA	0.184
CCGTGTAG	0.367
AGATGTAT	0.133
TCCGTTCA	-0.194
CTGGCCCA	-0.265
AAGGTTAC	0.0496
TAATGTCA	0.139

Sequence	PBM E-score
CCTACCTA	0.156
CTAGGAAC	0.372
GGAAGGGA	-0.292
ATCATGTG	0.198
ACATGCGT	0.341
AAGATCTC	-0.0117
CGTTATAA	0.15
CACAGGCC	0.0987
ACCATGTA	0.404
AGTGTGTA	0.247
CGGCATCC	-0.0227
TAAAGGAA	0.383
GACAGGAA	0.374
AGTTCCTA	0.433
AAGCACGG	0.0983
CGTGTTCA	0.273
CCTTCAAA	0.115
GAAGGCCA	-0.0342
CACGTGAA	0.183
AAAGGAAA	0.442
AGAAACTA	-0.0831
CATTCCGC	-0.146
GGCTCGTA	0.112
GGGCACGA	0.163
ATTGTAAA	0.3

Sequence	PBM E-score
CGCTGGTC	-0.275
CACTAGTG	-0.12
AGTTGGAC	0.0582
ACGCGCTG	0.184
GTTACGCA	0.207
GACACGTA	0.26
CGCGCCAA	-0.0132
AATTACAC	0.402
ATGGAACG	0.0262
GAAGGCCC	0.122
CAGTGTAA	0.225
GCTAACTA	0.00452
ACTGGCTG	-0.261
AGCGTGCC	0.343
CTCGTCGA	-0.0922
CCCGTGGA	-0.314
ATGCTATG	0.19
GAAAAGCC	-0.338
CCGTTGAG	-0.213
TACCTACA	0.381
TATGTTAA	0.396
CCAGGCAG	-0.119
ACAGGTAA	0.39
GTTCGCCA	-0.103
ACGTTCCG	-0.144

Sequence	PBM E-score
AGGCGTTG	0.185
CTCTGTAC	0.0774
GAACATAA	0.0111
GTAAGTAA	0.169
GGAGACCC	-0.0421
AAAGGCTC	0.354
TAGTGGAA	-0.00095
TCGGAACA	0.056
ACACCTTG	0.193
CGACCCTA	-0.148
AAAGTGTC	0.0356
AGAAGGCT	-0.0686
ATCCACGG	-0.0193
CAGGTCAG	-0.242
GCCGTGGA	-0.169
CATAGGCC	0.135
ATATGACG	0.0195
ACGTGTAA	0.414
GCCAAAGA	-0.0826
ATCTGCCC	-0.0711
ACTAGCAG	0.109
CAGTTCCC	-0.174
ATGCCTTC	0.36
AGATAGTC	-0.0427
CTAAGGAA	0.366

Sequence	PBM E-score
GCACAGCA	0.144
AGCTGAAC	-0.255
GACAGGAC	-0.231
GATAGGCA	0.473
ATGTAAAT	0.42
CAGGTCGA	0.148
GCTTAACA	0.229
ATGCCTAC	0.424
CACGGTCA	0.212
CACATGAA	0.185
CGGAATAG	-0.201
GCTTGTAA	0.318
ACCAAGCA	-0.0877
AAGTTCCG	0.0427
AGGCTCCG	0.223
AAGAAGTC	-0.0398
GTAAGGAC	-0.194
TGGCAACA	0.118
AACGGCGG	-0.117
AGGTTCAT	-0.0206
CGAGCGCC	-0.0813
AGAGCACC	-0.233
CGTTGAGA	-0.183
ACAGGCGC	0.371
TCTGGTAA	-0.0343

Sequence	PBM E-score
CTACACAC	0.333
GTATCCAA	-0.0981
GCAGGCGA	0.123
GGCTAACC	0.0149
GTTCCTGA	0.428
CCAAGAGA	-0.0138
TATAGTCA	0.188
ATGGCCAT	-0.171
ATTACACG	0.435
CACGTAAA	0.339
GTGATCGA	0.11
CGAAGGTA	0.366
CTTGTTAC	0.158
GGGCATCA	-0.23
TCAAGTCA	0.0447
TCGCGTAA	0.374
GACTGTAA	0.147
CGGCAATA	0.0917
ACGTGTTC	0.221
CTGTGTAA	0.41
CTCAAGAC	-0.131
CCGTGTCA	0.277
AAGAACGG	-0.266
CTTATGTC	0.0522
CGAAGGCC	-0.0438

Sequence	PBM E-score
ATGTTAAG	0.37
CAACACGA	0.363
AAGGCATT	0.362
TACCTGCA	0.403
CTGCAGTC	-0.106
ATGTAGAG	0.252
AGTTCCTG	0.403
AGAAGAAG	-0.0319
GAGGGACC	-0.298
CGTACATA	0.305
CAGGGATG	0.034
ATCGGACA	-0.0499
AGGAAATC	0.373
AGTTCCGG	-0.359
AAGGTAGA	-0.0631
AGGAAATG	0.262
CTCTGTGC	0.00777
GCTGTTTA	-0.0345
AACGTGCC	0.397
GGCAGGCC	-0.165
ATACCTAA	0.071
AAAGATGG	-0.0558
AGTCACCG	0.0455
CAGCCGCG	-0.0863
